The target in experiment [1] is Lysosomal acid glucosylceramidase (Homo sapiens) (UniProt P04062). As to the kind of experiment: Glucocerebrosidase-p2 (AID 348; in the data active means potency below about 10 µM; further: potency means the concentration at half of the fitted maximal effect). Particulars: purified GBA, blue fluorogenic substrate, 40 min. Summed up: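 Normal human glucocerebrosidase (0.2 nM) with blue fluorogenic substrate (80 uM final) in citrate/phosphate pH 5.9 with 10mM sodium taurocholate, 0.01% tween-20; 40 min RT, NaOH/glycine stop; fluorescence Ex 365/Em 440; AC50 from a titration from 0.6 nM upwards.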

The nature of experiment [2]: AP1 Signaling Pathway (AID 357).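 Further: ME-180 reporter cells stimulated with EGF at its EC50 level; on the % scale 0 is the no-effect control and ±100 the full control effect.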 Particulars: ME-180 AP-1-bla reporter, EGF-induced, beta-lactamase ratio, 5 h; at 7.69 µM (top of the series) unless noted. Put shortly: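 In this screen, ME-180 cells in Opti-MEM with 0.5% dialyzed FBS received EC50 EGF and compound titrations for 5 h. AP-1 reporter beta-lactamase was detected via CCF4 ratio, giving AC50 for positive and negative modulators.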

Experiment [3] is described as follows: NFAT Signaling Pathway (AID 444).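 Further: carbachol stimulus at about its EC50 of 1 µM final; on the % scale 0 is the no-effect control and ±100 the full control effect.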 Particulars: Jurkat NFAT-bla M1, carbachol, beta-lactamase ratio, 5 h; at 7.69 µM (top of the series) unless noted. Put shortly: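 Jurkat cells carrying an NFAT-driven β-lactamase reporter and co-transfected muscarinic M1 receptor were treated with compound plus carbachol (1 uM final, an EC50 level) for 5 h at 37 °C. CCF4 loading followed for 1 h at RT; 460/530 nm ratio gave %activity.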

Experiment [4] is described as follows: Stat Signaling Pathway (AID 446).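 Further: ME-180 cervical cancer cells given 40 pM IL-6 alongside compound; SIE-controlled beta-lactamase reporter measured as 460/530 nm FRET emission ratio; on the % scale 0 is the no-effect control and ±100 the full control effect.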 Particulars: ME-180 SIE beta-lactamase reporter, IL-6 stimulated, 5 h; at 7.69 µM (top of the series) unless noted. Put shortly: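 Overnight-plated ME-180 cells bearing a STAT Inducible Element beta-lactamase reporter; 5 h co-exposure to compound and 40 pM IL-6; values normalized to 300 pM IL-6 and 125 nM JAK inhibitor controls.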

Experiment [5] has as its target Glucocorticoid receptor (Homo sapiens) (UniProt P04150). As to the kind of experiment: GR-EFC Redistribution (AID 451; calls by dose curve; further: potency means the concentration at half of the fitted maximal effect). Particulars: CHO-K1 GR-EFC translocation, beta-gal luminescence, 2 h. Summed up:
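CHO-K1 cells stably expressing nuclear-localized β-gal enzyme acceptor and GR fused C-terminally to the enzyme donor fragment; ligand-driven nuclear translocation restores β-gal by complementation. Compounds titrated up to 46 uM final, 2 h at 37 °C; luminescence read.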

For experiment [6], the target named is Mitogen-activated protein kinase 10 (Mus musculus) (UniProt Q61831). The experiment can be described thus: JNK3 AlphaScreen Assay (AID 530).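 Further: kinase came from lysate of stimulated human HepG2 cells; on the % scale 0 is the no-effect control and ±100 the full control effect.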 The note with it: JNK3 lysate, c-Jun phosphorylation; series mostly up to 57.1 µM. Put shortly: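 Biotinylated GST-cJun(1-79) served as substrate for JNK3 in HepG2 lysates stimulated with IL-1beta and TNF-alpha. ATP was 10 uM final, pH 7.6. Ser73 phosphorylation was quantified by AlphaScreen (680 nm excitation).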
Background: In Alpha technology, singlet oxygen from a donor bead excites a nearby acceptor bead.

Experiment [7] deals with 3',5'-cyclic-AMP phosphodiesterase 4B (Homo sapiens) (UniProt Q07343). The experiment can be described thus: qHTS Assay for Inhibitors of PDE-IV (AID 607; active means well fitted activation curve with a large enough effect in the main read-out, with a control signal flat, not every such curve was filed as active; further: % of control where 0% means no effect). The note with it: HEK293 ACTOne CNG channel cells, membrane potential fluorescence; series mostly up to 22.9 µM. Put shortly:
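Live HEK293 cells with a modified cyclic nucleotide-gated (CNG) channel report intracellular cAMP via membrane-potential dye fluorescence (ex 535/em 590 nm). Endogenous PDE-IV was targeted. Compounds were tested at up to 22.9 uM final; RO 20-1724 100 uM served as control.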

Experiment [8] deals with Cytochrome P450 3A4 (Homo sapiens) (UniProt P08684). The experiment can be described thus: qHTS Assay for Activators of Cytochrome P450 3A4 (AID 885; active means well fitted curve in the direction sought with a large enough effect; an effect the other way counts as inactive or inconclusive; further: nearly all actives have a fitted effect of over 65% in size). Particulars: recombinant CYP3A4, Luciferin-PPXE luminescence, 60 min; series mostly up to 57.1 µM. Put shortly: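 Using 20nM recombinant human CYP3A4 in potassium phosphate (200mM), substrate Luciferin-PPXE at 25uM, luminescent luciferin detection followed a 60-min RT NADPH reaction; data scaled to 57 uM ketoconazole.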
Background: qHTS replaces the single test concentration by a dilution series.

A short description of experiment [9]: qHTS Assay for Lipid Storage Modulators (AID 1519; calls by dose curve). The note with it: Drosophila S3 cells, BODIPY lipid droplet/cell ratio, laser cytometry, cells loaded with oleic acid; for activity change, negative = inhibition: at 57.5 µM (top of the series). Put shortly:
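Cells seeded at 5,000 per well were treated with compounds over a concentration series and loaded with oleic acid (400 uM, as added). Lipid droplet fluorescence (488 nm excitation, 500-530 nm channel) was read by laser-scanning cytometry and normalized to 20 uM Triacsin C.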

The nature of experiment [10]: Primary qHTS for small molecule stabilizers of the endoplasmic reticulum resident proteome: Secreted ER Calcium Modulated Protein (SERCaMP) assay (AID 1508630; active means well fitted curve in the direction sought with a large enough effect; an effect the other way counts as inactive or inconclusive; further: on the % scale 0 is the no-effect control and ±100 the full control effect). The note with it: SH-SY5Y GLuc-SERCaMP (Gaussia luciferase released on ER calcium loss) secretion, thapsigargin, luminescence; series mostly up to 38.4 µM. Put shortly:
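The SH-SY5Y reporter protocol was run at 3 concentrations up to 38.3 uM (primary) or 11 concentrations (follow-up): 16 h compound, 100 nM thapsigargin for 4 h, then extracellular luciferase luminescence.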

In experiment [11] the target is Cytochrome P450 3A4 (Homo sapiens) (UniProt P08684). The experiment can be described thus: qHTS Assay for Inhibitors and Substrates of Cytochrome P450 3A4 (AID 884; active means well fitted curve in the direction sought with a large enough effect; an effect the other way counts as inactive or inconclusive; further: on the % scale 0 is the no-effect control and ±100 the full control effect; nearly all actives have a fitted effect of over 50% in size). The note with it: recombinant CYP3A4, Luciferin-PPXE luminescence; series mostly up to 57.1 µM. Summed up:
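Luminescent readout of luciferin produced by CYP3A4 (20 nM) dealkylation of Luciferin-PPXE, 25 uM (its KM). NADPH-driven reaction ran 60 min at RT after 10 min compound preincubation; data scaled to 57 uM ketoconazole as 100% inhibition.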

A short description of experiment [12]: qHTS Assay for Identification of Small Molecule Agonists for Hypoxia Response Element Signaling Pathway (AID 914; active means well fitted activation curve with a large enough effect in the signal ratio, with a control signal flat, not every such curve was filed as active; the % refers to the signal ratio; further: % of control where 0% means no effect). The note with it: ME-180 (cervical carcinoma) HRE-bla reporter, beta-lactamase ratio, CoCl2, 17 h; activation: stronger effect = higher value. Summed up:
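HRE-bla ME-180 assay for agonist-like enhancement of an EC50 CoCl2 stimulus: 17 h at 37 degrees Celsius, CCF4 for 2.5 h, ratiometric 460/530 nm signal converted to %Activity and fitted to AC50.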

Experiment [13] has as its target Glucocorticoid receptor (Homo sapiens) (UniProt P04150). The experiment can be described thus: GR-GFP Redistribution (AID 450;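 active means compounds whose dose series gives a full or clear partial fitted curve of increased nuclear translocation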; further: potency means the concentration at half of the fitted maximal effect). Particulars: U2OS GR-GFP nuclear translocation, laser cytometry, 2 h.
Experiment [14] in a line: Confirmation and Secondary Assay for Modulators of Hemoglobin Beta Chain Splicing at IVS2 654 locus (AID 910; active means well fitted curve in the direction sought with a large enough effect; an effect the other way counts as inactive or inconclusive;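 further: per-well total GFP intensity by laser scanning cytometry after 2-day treatment; % of control where 0% means no effect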). The note with it: HeLa EGFP-654 splicing reporter, GFP fluorescence, 48 h; series mostly up to 38.3 µM. Summed up:
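HeLa cells stably carrying EGFP interrupted by mutant beta-globin IVS2-654 intron (CMV-driven) were treated with compound for 2 days at 37C; corrected splicing was scored as total peak GFP intensity per well (488 nm excitation, 500-520 nm emission).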

Experiment [15] in a line: Confirmation and Secondary Assay for Modulators of Hemoglobin Beta Chain Splicing at IVS2 705 locus (AID 930; active means well fitted curve in the direction sought with a large enough effect; an effect the other way counts as inactive or inconclusive;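 further: HeLa cells stably expressing the EGFP-705 splicing reporter; GFP fluorescence per well restored by corrected splicing of the IVS2-705 intron in EGFP; % of control where 0% means no effect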). The note with it: HeLa EGFP-705 splicing reporter, GFP fluorescence, 48 h; series mostly up to 38.3 µM. Summed up: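 HeLa IVS2-705 EGFP reporter cells, 500/well, compound 2 d at 37C; correct splicing yields fluorescent EGFP. Control: 500 nM antisense PNA. Read-out: total peak GFP intensity.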

Experiment [16] has as its target Ubiquitin carboxyl-terminal hydrolase 1 (Homo sapiens) (UniProt O94782). The experiment can be described thus: Inhibitors of USP1/UAF1: Pilot qHTS (AID 504865; active means well fitted curve in the direction sought with a large enough effect; an effect the other way counts as inactive or inconclusive;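 further: rhodamine fluorescence freed from ubiquitin-rhodamine substrate followed over time; top concentration of the series differs between compounds; on the % scale 0 is the no-effect control and ±100 the full control effect; nearly all actives have a fitted effect of over 35% in size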). Particulars: purified USP1/UAF1, Ub-rhodamine cleavage fluorescence; series mostly up to 54.9 µM. Put shortly:
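In 50mM HEPES pH 7.8 containing 0.5mM EDTA, 1mM TCEP, 0.1 mg/ml BSA and 0.01% Tween-20, 1nM USP1/UAF1 is exposed to compound for 15 min, then Ub-Rho (150nM final) is added and fluorescence is read over time.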

Where [17] appears, read: measured here: cell count channel max response.
The mark [18] stands for this setting: measured here: lipid channel max response.

Each structure is given as a SMILES string. Inconclusive results are not listed. Activity calls are given as the source filed them. Unless noted, the call rests on the fitted dose curve; in most records, active means well fitted curve in either direction with a large enough effect (not every such curve was filed as active); inconclusive means small, poorly fitted or top-dose-only effect, or another doubt; inactive means flat fitted curve, though single readings scatter.

Chain of Glucocorticoid receptor (Homo sapiens) (P04150 whole entry, looked up, the tested form may be a part): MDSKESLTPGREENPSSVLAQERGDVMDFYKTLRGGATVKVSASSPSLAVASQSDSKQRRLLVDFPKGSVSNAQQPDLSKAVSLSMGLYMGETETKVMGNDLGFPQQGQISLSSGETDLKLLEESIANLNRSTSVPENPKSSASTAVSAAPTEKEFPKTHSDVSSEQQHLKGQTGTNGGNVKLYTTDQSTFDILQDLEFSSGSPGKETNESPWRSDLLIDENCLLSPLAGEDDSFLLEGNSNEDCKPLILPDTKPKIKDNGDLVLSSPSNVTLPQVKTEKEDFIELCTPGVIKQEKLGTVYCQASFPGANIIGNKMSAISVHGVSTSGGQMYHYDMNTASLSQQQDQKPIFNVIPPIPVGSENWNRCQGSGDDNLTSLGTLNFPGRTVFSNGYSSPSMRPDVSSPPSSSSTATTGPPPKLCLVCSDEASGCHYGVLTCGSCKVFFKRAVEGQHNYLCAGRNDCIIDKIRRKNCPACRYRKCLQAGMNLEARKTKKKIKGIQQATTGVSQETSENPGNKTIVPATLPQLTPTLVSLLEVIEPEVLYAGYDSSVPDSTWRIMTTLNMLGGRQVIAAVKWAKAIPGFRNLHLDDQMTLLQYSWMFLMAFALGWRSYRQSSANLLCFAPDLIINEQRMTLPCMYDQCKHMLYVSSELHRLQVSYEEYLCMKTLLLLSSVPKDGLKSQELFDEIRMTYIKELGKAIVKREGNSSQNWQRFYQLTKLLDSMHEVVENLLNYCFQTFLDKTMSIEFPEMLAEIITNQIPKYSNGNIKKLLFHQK
Chain of 3',5'-cyclic-AMP phosphodiesterase 4B (Homo sapiens) (Q07343 whole entry, looked up): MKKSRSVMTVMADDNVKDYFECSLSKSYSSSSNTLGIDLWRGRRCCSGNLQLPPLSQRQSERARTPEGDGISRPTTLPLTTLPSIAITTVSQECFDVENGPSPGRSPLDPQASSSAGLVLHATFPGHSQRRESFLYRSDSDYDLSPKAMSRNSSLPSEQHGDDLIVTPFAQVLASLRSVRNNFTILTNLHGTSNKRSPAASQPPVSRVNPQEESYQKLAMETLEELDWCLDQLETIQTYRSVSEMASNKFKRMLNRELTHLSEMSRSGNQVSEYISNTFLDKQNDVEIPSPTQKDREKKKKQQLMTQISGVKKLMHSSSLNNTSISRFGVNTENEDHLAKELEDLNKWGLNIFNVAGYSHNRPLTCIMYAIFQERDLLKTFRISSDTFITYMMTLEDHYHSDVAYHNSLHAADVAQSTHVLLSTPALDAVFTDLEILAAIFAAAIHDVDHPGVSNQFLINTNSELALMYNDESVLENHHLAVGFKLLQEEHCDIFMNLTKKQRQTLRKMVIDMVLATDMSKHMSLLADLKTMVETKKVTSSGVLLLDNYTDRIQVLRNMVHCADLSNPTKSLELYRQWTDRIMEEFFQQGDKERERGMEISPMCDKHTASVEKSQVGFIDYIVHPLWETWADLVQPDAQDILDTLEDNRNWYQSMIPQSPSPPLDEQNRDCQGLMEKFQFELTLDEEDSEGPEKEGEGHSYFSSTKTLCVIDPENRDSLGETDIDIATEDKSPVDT
Chain of Cytochrome P450 3A4 (Homo sapiens) (P08684 whole entry, looked up): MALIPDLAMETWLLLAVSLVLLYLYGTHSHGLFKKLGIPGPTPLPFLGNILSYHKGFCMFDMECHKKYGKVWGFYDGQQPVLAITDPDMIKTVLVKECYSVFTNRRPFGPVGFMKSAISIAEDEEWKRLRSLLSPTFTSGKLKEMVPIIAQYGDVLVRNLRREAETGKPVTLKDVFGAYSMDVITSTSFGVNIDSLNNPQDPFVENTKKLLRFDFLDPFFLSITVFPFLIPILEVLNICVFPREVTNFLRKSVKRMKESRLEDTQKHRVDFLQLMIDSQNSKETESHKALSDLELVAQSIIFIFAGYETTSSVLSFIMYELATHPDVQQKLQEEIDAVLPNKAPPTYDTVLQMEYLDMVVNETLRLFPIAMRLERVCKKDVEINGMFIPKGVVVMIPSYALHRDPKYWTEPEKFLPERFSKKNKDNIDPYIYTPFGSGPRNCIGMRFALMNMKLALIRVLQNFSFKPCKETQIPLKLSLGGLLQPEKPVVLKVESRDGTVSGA
Chain of Lysosomal acid glucosylceramidase (Homo sapiens) (P04062 whole entry, looked up): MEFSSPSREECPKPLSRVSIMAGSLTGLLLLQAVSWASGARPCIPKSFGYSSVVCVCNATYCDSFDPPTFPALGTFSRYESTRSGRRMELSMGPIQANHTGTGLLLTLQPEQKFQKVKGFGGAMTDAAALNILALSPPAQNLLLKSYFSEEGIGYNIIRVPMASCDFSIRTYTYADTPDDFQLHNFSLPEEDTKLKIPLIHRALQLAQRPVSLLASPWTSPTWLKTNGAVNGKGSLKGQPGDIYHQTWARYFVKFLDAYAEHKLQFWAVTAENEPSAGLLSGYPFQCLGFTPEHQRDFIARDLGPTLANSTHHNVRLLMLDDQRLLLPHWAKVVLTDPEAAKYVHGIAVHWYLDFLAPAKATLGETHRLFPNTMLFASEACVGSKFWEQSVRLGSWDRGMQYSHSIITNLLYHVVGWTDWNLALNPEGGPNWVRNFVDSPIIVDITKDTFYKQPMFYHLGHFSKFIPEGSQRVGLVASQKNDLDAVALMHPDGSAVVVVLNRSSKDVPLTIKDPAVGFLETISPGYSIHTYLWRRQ
Chain of Ubiquitin carboxyl-terminal hydrolase 1 (Homo sapiens) (O94782 whole entry, looked up): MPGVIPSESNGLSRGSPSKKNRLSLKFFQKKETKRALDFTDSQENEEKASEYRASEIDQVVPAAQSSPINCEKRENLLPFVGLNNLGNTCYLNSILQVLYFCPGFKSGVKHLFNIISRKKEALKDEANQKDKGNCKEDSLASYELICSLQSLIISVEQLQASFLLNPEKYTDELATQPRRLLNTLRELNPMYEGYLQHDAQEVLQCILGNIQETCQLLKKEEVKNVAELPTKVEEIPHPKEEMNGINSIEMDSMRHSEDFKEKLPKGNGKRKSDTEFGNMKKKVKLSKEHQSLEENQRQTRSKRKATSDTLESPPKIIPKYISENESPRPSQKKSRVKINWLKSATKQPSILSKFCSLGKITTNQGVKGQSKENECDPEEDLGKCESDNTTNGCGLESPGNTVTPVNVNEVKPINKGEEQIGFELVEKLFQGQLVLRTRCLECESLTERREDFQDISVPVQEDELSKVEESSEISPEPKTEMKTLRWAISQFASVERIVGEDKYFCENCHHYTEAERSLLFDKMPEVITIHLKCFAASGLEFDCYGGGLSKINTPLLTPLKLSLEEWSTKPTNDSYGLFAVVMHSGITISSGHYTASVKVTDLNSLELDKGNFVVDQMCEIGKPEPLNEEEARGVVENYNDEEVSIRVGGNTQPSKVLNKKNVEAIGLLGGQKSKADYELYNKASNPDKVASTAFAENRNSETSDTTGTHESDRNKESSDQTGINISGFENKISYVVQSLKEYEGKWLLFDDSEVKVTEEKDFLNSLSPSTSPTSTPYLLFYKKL

Regarding `O=C(Nc1ccccc1)N1CC[C@@]2(CCCN(C(=O)c3ccncc3)C2)C1`, the Potency in [1] was > 11.4 µM (inactive); in experiment [5], > 46 µM (inactive). Besides, the figures for the activity change, negative = inhibition in [2], in experiment [3] and in experiment [9] were -15.8% (inactive), -4.67% (inactive) and 1.5% (inactive), respectively. For the same molecule, in experiment [4], the activity, negative = inhibition is -5.93% (inactive). In addition, the Potency entry in experiment [6], in [7] and in [8] was “inactive” throughout. The max response in experiment [9] (setting [17]) came out at 13.8%; in [9] (setting [18]), 15.1%. The result in [10] was inactive.

With `COc1ccccc1CN1CC[C@@]2(CCCN(C(=O)c3ccncc3)C2)C1`, the Potency in experiment [1] was > 11.4 µM (inactive). Moreover, the activity change, negative = inhibition was -11.5% (inactive) in [2], 3.54% (inactive) in experiment [3] and 3.67% (inactive) in experiment [9]. The activity, negative = inhibition in [4] is 0.423% (inactive). The Potency result in experiment [6] and in [7] was “inactive” throughout. For the same molecule, the max response in experiment [9] (setting [17]) came to 8.53%; in experiment [9] (setting [18]), 14.1%. Also, in [10], the outcome was inactive.

As for `CC(=O)N1CCC2(CCCN(Cc3cc(C(F)(F)F)cc(C(F)(F)F)c3)C2)CC1`, the Potency in [1] was > 11.4 µM (inactive); in experiment [5] it was > 46 µM (inactive). In addition, the activity change, negative = inhibition in experiment [2] was 7.77% (inactive); in experiment [3] it was 23.8% (inactive); in experiment [9], 4.05% (inactive). In addition, in experiment [4], the activity, negative = inhibition is -2.82% (inactive). Also, the Potency result in [6], in experiment [7] and in experiment [8] was “inactive” in each case. For the same molecule, the figures for the max response in experiment [9] (setting [17]) and in experiment [9] (setting [18]) were 1.79% and 9.32%, respectively. Further, the result in [10] was inactive.

As for `COc1ccc(C(=O)N2CCC3(CC2)CCN(c2ccccc2)CC3)cc1`, the values for the Potency in [1] and in experiment [5] were > 11.4 µM (inactive) and > 46 µM (inactive), respectively. Also, the activity change, negative = inhibition is -11.8% (inactive) in experiment [2], 1.53% (inactive) in experiment [3] and 4.37% (inactive) in experiment [9]. For the same molecule, in experiment [4], the activity, negative = inhibition is -8.92% (inactive). In addition, the Potency result in experiment [6], in experiment [7] and in [11] was “inactive” throughout. Moreover, the activation in experiment [12] was -13.6% (inactive). For the same molecule, the max response in experiment [9] (setting [17]) turned out to be 9.05%; in [9] (setting [18]) it was 17.4%. Moreover, in [10], the outcome was inactive.

Consider `Cc1cccc(CNc2cc(-c3cccnc3)ncn2)c1`, for which the Potency in experiment [1] is > 11.4 µM (inactive); in experiment [13], > 46 µM (inactive); in [5], > 46 µM (inactive). Besides, the results for the activity change, negative = inhibition in experiment [2], in experiment [3] and in [9] were -15.4% (inactive), -0.57% (inactive) and -14.1% (inactive), respectively. In addition, the Potency entry in experiment [6], in experiment [7], in experiment [14] and in experiment [16] was “inactive” in each case. In addition, the result in [15] and in [10] was inactive. Further, the figures for the max response in [9] (setting [17]) and in experiment [9] (setting [18]) were -10.4% and -22.1%, respectively.

Regarding `COc1ccccc1CN1CCC2(CC1)CCN(C(=O)c1ccncc1)CC2`, the Potency in experiment [1] was > 11.4 µM (inactive); in experiment [5], > 46 µM (inactive). The activity change, negative = inhibition is -13% (inactive) in experiment [2] and -0.0628% (inactive) in experiment [9]. For the same molecule, the activity, negative = inhibition in experiment [4] was 5.76% (inactive). In addition, the Potency result in experiment [6] and in experiment [7] was “inactive” in each case. In addition, the max response in experiment [9] (setting [17]) was -18.4%; in experiment [9] (setting [18]) it was -17.2%. Further, the result in experiment [10] was inactive.

For `CN1CC[C@@]2(CCCN(S(=O)(=O)c3ccccc3)C2)C1`, the Potency in experiment [1] is > 11.4 µM (inactive); in [5] it was > 46 µM (inactive). The activity change, negative = inhibition in experiment [2] was -25.8% (inactive); in [9], 5.6% (inactive). The activity, negative = inhibition in experiment [4] is 3.36% (inactive). Also, the Potency entry in experiment [6] and in [7] was “inactive” throughout. The figures for the max response in [9] (setting [17]) and in experiment [9] (setting [18]) were 6.91% and 16.3%, respectively. For the same molecule, the outcome in experiment [10] was inactive.

As to `COc1ccc(C(=O)N2CCC3(CC2)CN(CC(C)C)C3)cc1`, the results for the Potency in experiment [1] and in experiment [5] were > 11.4 µM (inactive) and > 46 µM (inactive), respectively. Besides, the values for the activity change, negative = inhibition in experiment [2] and in experiment [9] were 1.62% (inactive) and 3.28% (inactive), respectively. Besides, in [4], the activity, negative = inhibition was 6.78% (inactive). Further, the Potency result in [6] and in experiment [7] was “inactive” throughout. The values for the max response in experiment [9] (setting [17]) and in experiment [9] (setting [18]) were 16.1% and 21.1%, respectively. For the same molecule, the result in experiment [10] was inactive.

These data come from PubChem BioAssay (NCATS).
